Test results reported in PubChem BioAssay (NCI).
“And” between values parts separate entries of the source, which are not always exact repeats. Identical values can stand only once. About 83,000 compounds went through this panel and 20% of them were active in at least one assay; those are over-represented in the sample as a whole.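 48-hour exposure, single concentration, 96-well plates; percent growth endpoint where 0 means no net growth. Active: below 10.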 The source made the active and inactive calls.

Columns and labels:
Test in all cases: NCI-60 one-dose screen, 48 h (100 = growth as untreated, 0 = no growth, -100 = all killed)
Settings in all cases: 10 µM unless noted
NCI-H23 lung = tested on: NCI-H23 lung
NCI-H226 lung = tested on: NCI-H226 lung
NCI-H322M lung = tested on: NCI-H322M lung
HOP-62 NSCLC = tested on: HOP-62 NSCLC
NCI-H460 lung = tested on: NCI-H460 lung
HOP-92 NSCLC = tested on: HOP-92 NSCLC
NCI-H522 lung = tested on: NCI-H522 lung
A549/ATCC NSCLC = tested on: A549/ATCC NSCLC
786-0 renal = tested on: 786-0 renal
COLO 205 colon = tested on: COLO 205 colon
DU-145 prostate = tested on: DU-145 prostate
K-562 leukemia = tested on: K-562 leukemia
MALME-3M melanoma = tested on: MALME-3M melanoma
MDA-MB-231 breast = tested on: MDA-MB-231 breast
RXF 393 renal = tested on: RXF 393 renal
SF-268 CNS = tested on: SF-268 CNS
SF-295 CNS = tested on: SF-295 CNS
SF-539 CNS = tested on: SF-539 CNS
UACC-257 melanoma = tested on: UACC-257 melanoma
M14 melanoma = tested on: M14 melanoma

Measured: growth

CCCc1cc(C(N)=S)ccn1
inactive: NCI-H23 lung 108% | NCI-H226 lung 100% | NCI-H322M lung 101% | HOP-62 NSCLC 106% | NCI-H460 lung 111% | HOP-92 NSCLC 95.1% | NCI-H522 lung 93.6% | A549/ATCC NSCLC 103% | 786-0 renal 95.6% | COLO 205 colon 107% | DU-145 prostate 109% | K-562 leukemia 95.3% | MALME-3M melanoma 93.7% | MDA-MB-231 breast 115% | RXF 393 renal 111% | SF-268 CNS 114% | SF-295 CNS 99.1% | SF-539 CNS 100% | UACC-257 melanoma 112% | M14 melanoma 102%

Cc1ccc(-c2nc3nc(-c4ccc(Br)cc4)nc(N4CCCNCC4)c3o2)cc1
active: NCI-H460 lung -73% | A549/ATCC NSCLC -74.7% | 786-0 renal -90.6% | COLO 205 colon -49% | K-562 leukemia -48.4% | MDA-MB-231 breast -57% | SF-539 CNS 3.79% | M14 melanoma -54.2%
inactive: NCI-H23 lung 97.9% | NCI-H226 lung 103% | NCI-H322M lung 68.9% | HOP-62 NSCLC 82% | HOP-92 NSCLC 91.7% | NCI-H522 lung 72.6% | DU-145 prostate 14.2% | MALME-3M melanoma 88.3% | RXF 393 renal 87.1% | SF-268 CNS 98.6% | SF-295 CNS 69.2% | UACC-257 melanoma 103%

COc1ccc2c(c1)c(-c1nc(-c3c[nH]c4c(Cl)nccc34)cs1)cn2C
inactive: NCI-H23 lung 73.9% | NCI-H226 lung 37.2% | NCI-H322M lung 91.3% | HOP-62 NSCLC 92.6% | NCI-H460 lung 31.1% | HOP-92 NSCLC 76.1% | NCI-H522 lung 86.6% | A549/ATCC NSCLC 84.7% | 786-0 renal 124% | COLO 205 colon 93.9% | DU-145 prostate 90% | K-562 leukemia 90.8% | MALME-3M melanoma 117% | MDA-MB-231 breast 52.2% | RXF 393 renal 83.2% | SF-268 CNS 111% | SF-295 CNS 97.2% | SF-539 CNS 89.7% | UACC-257 melanoma 100% | M14 melanoma 90.8%

Cc1ccc(NC(=O)N/C(N)=N/c2nc(=O)c3ccccc3s2)cc1
inactive: NCI-H23 lung 94.1% | NCI-H226 lung 91.3% | NCI-H322M lung 93.9% | HOP-62 NSCLC 91.7% | NCI-H460 lung 88.8% | HOP-92 NSCLC 86.4% | NCI-H522 lung 95.3% | A549/ATCC NSCLC 103% | 786-0 renal 98.6% | COLO 205 colon 103% | DU-145 prostate 108% | K-562 leukemia 57% | MALME-3M melanoma 93.9% | MDA-MB-231 breast 86% | RXF 393 renal 99% | SF-268 CNS 102% | SF-295 CNS 101% | SF-539 CNS 95.5% | UACC-257 melanoma 103% | M14 melanoma 92.4%

CC12CCC(C(=O)CC1=O)C2(C)C (stereo not given)
inactive: NCI-H23 lung 108% and 97.9% | NCI-H226 lung 95.8% | NCI-H322M lung 112% and 97.3% | HOP-62 NSCLC 110% | NCI-H460 lung 104% and 114% | HOP-92 NSCLC 102% and 94.9% | NCI-H522 lung 103% and 153% | A549/ATCC NSCLC 101% and 103% | 786-0 renal 104% and 96.6% | COLO 205 colon 114% and 110% | DU-145 prostate 110% and 108% | K-562 leukemia 102% and 84.9% | MALME-3M melanoma 105% and 87.4% | MDA-MB-231 breast 111% and 105% | RXF 393 renal 106% | SF-268 CNS 99.2% and 100% | SF-295 CNS 100% | SF-539 CNS 107% and 112% | UACC-257 melanoma 103% and 91.7% | M14 melanoma 102% and 101%

N#CC1=C(N)Oc2c(sc3c(Br)cccc23)C1c1ccccn1 (stereo not given)
active: NCI-H522 lung -14.1% | COLO 205 colon 6.4% | SF-539 CNS 6.33%
inactive: NCI-H23 lung 53.3% | NCI-H226 lung 41.2% | NCI-H322M lung 51.1% | HOP-62 NSCLC 30.9% | NCI-H460 lung 20.4% | HOP-92 NSCLC 35.3% | A549/ATCC NSCLC 40.1% | 786-0 renal 27.2% | DU-145 prostate 51.2% | K-562 leukemia 15.2% | MALME-3M melanoma 45.4% | MDA-MB-231 breast 59.8% | RXF 393 renal 13.5% | SF-268 CNS 41.5% | SF-295 CNS 18% | UACC-257 melanoma 51.1% | M14 melanoma 28.1%

N#C/C(=C\c1ccccc1Cl)c1cc2ccccc2[nH]1
inactive: NCI-H23 lung 82.8% | NCI-H226 lung 75.2% | NCI-H322M lung 89.5% | HOP-62 NSCLC 65.3% | NCI-H460 lung 90.5% | HOP-92 NSCLC 37.3% | NCI-H522 lung 82.5% | A549/ATCC NSCLC 90.5% | 786-0 renal 99.6% | COLO 205 colon 105% | DU-145 prostate 100% | K-562 leukemia 70.5% | MALME-3M melanoma 92.8% | MDA-MB-231 breast 68.7% | RXF 393 renal 102% | SF-268 CNS 96.3% | SF-295 CNS 93.9% | SF-539 CNS 89.4% | UACC-257 melanoma 94.2% | M14 melanoma 91.8%
